The nature of assay [1]: AP1 Signaling Pathway (AID 357).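 Note: ME-180 reporter cells stimulated with EGF at its EC50 level; % is set by controls: 0 for no effect and ±100 for the full control effect.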 The note with it: ME-180 AP-1-bla reporter, EGF-induced, beta-lactamase ratio, 5 h; at 7.69 µM (top of the series) unless noted. In short, it runs like this:
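Beta-lactamase reporter under AP-1 response element, ME-180 background. Stimulus: EC50 EGF. Compound exposure 5 h, 37 °C. Detection: CCF4, 2.5 h RT, 460/530 nm. Values: AC50 from titration.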

The target in assay [2] is Cytochrome P450 1A2 (Homo sapiens) (UniProt P05177). Briefly: p450-cyp1a2 (AID 410; calls by dose curve; note: potency is the fitted concentration of half-maximal effect). In short, it runs like this: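 Luminescent readout of luciferin formed from Luciferin-ME by human CYP1A2; data normalized against complete inhibition by 57 uM furafylline. Enzyme 20nM, substrate 100uM at Km, 100mM KPO4 buffer, 60 min reaction at room temperature.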
Chain of Cytochrome P450 1A2 (Homo sapiens) (P05177 whole entry, looked up): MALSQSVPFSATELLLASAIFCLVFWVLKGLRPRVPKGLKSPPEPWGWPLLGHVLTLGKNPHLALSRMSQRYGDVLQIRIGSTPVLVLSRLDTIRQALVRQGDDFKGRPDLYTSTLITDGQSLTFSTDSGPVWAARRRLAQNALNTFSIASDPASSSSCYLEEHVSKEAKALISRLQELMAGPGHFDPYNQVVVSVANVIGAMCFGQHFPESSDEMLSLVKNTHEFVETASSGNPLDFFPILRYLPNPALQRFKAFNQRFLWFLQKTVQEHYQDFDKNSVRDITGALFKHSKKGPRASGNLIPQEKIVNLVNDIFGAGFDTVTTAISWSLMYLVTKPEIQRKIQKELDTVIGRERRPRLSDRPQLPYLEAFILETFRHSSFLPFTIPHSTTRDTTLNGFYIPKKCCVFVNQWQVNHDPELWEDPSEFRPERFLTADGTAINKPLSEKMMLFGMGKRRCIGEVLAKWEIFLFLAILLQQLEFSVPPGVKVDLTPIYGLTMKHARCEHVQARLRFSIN
Assay [3] can be described thus: NFAT Signaling Pathway (AID 444).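 Note: carbachol stimulus at about its EC50 of 1 µM final; % is set by controls: 0 for no effect and ±100 for the full control effect.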 The following applies: Jurkat NFAT-bla M1, carbachol, beta-lactamase ratio, 5 h; at 7.69 µM (top of the series) unless noted. In a few lines:
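Jurkat cells carrying an NFAT-driven β-lactamase reporter and co-transfected muscarinic M1 receptor were treated with compound plus carbachol (1 uM final, an EC50 level) for 5 h at 37 °C. CCF4 loading followed for 1 h at RT; 460/530 nm ratio gave %activity.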

Assay [4] is described as follows: Stat Signaling Pathway (AID 446).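 Note: ME-180 cervical cancer cells given 40 pM IL-6 alongside compound; SIE-controlled beta-lactamase reporter measured as 460/530 nm FRET emission ratio; % is set by controls: 0 for no effect and ±100 for the full control effect.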 The following applies: ME-180 SIE beta-lactamase reporter, IL-6 stimulated, 5 h; at 7.69 µM (top of the series) unless noted. In short, it runs like this: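 Reporter line: ME-180 cervical carcinoma, SIE-beta-lactamase. Treatment: compound with 40 pM IL-6, 5 hrs, 37 C, in low-serum OPTI-MEM with 10 mM HEPES pH 7.3. Detection: 460/530 nm fluorescence.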

Assay [5] has as its target Glucocorticoid receptor (Homo sapiens) (UniProt P04150). Briefly: GR-GFP Redistribution (AID 450;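 active = compounds whose dose series gives a full or clear partial fitted curve of increased nuclear translocation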; note: potency is the fitted concentration of half-maximal effect). The following applies: U2OS GR-GFP nuclear translocation, laser cytometry, 2 h.
For assay [6] the target is unchanged. Description: GR-EFC Redistribution (AID 451; calls by dose curve; note: potency is the fitted concentration of half-maximal effect). The following applies: CHO-K1 GR-EFC translocation, beta-gal luminescence, 2 h. In a few lines:
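CHO-K1 cells stably expressing nuclear-localized β-gal enzyme acceptor and GR fused C-terminally to the enzyme donor fragment; ligand-driven nuclear translocation restores β-gal by complementation. Compounds titrated up to 46 uM final, 2 h at 37 °C; luminescence read.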

The target in assay [7] is Mitogen-activated protein kinase 10 (Mus musculus) (UniProt Q61831). Description: JNK3 AlphaScreen Assay (AID 530).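 Note: kinase came from lysate of stimulated human HepG2 cells; signal reports phosphorylation of biotinylated GST-cJun 1-79 at Ser73 with 10 µM ATP; % is set by controls: 0 for no effect and ±100 for the full control effect.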 In short, it runs like this:
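Inhibitors reduce antibody binding to phosphorylated biotin-cJun, lowering AlphaScreen luminescence. Lysates from HepG2 cells pre-activated by IL-1beta plus TNF-alpha supplied JNK3; compounds were titrated.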
On the technique in general: Bead proximity is the source of the signal in Alpha formats.

The target in assay [8] is 3',5'-cyclic-AMP phosphodiesterase 4B (Homo sapiens) (UniProt Q07343). Description: qHTS Assay for Inhibitors of PDE-IV (AID 607; active = well fitted activation curve with a large enough effect in the main read-out, with a control signal flat, not every such curve was filed as active; note: % of control where 0% means no effect). In short, it runs like this:
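Cell-based read-out of cAMP via a modified cyclic nucleotide-gated channel and membrane potential dye (535/590 nm) in HEK293 cells expressing PDE4 endogenously. Compounds tested up to 22.9 uM final; 100 uM RO 20-1724 reference.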

The target in assay [9] is Cytochrome P450 2C9 (Homo sapiens) (UniProt P11712). Description: qHTS Assay for Inhibitors and Substrates of Cytochrome P450 2C9 (AID 883; active = well fitted curve in the direction sought with a large enough effect; an effect the other way counts as inactive or inconclusive; note: nearly all actives have a fitted effect of over 60% in size; note: potency is the fitted concentration of half-maximal effect). In short, it runs like this: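 CYP2C9 deoxyluciferin hydroxylation, 37C, 60 min with NADPH regeneration; 10nM enzyme, 100uM Luciferin-H (KM). Glo detection reagent stopped reaction; luminescence normalized to sulphaphenazole (57uM) full inhibition.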
Chain of Cytochrome P450 2C9 (Homo sapiens) (P11712 whole entry, looked up): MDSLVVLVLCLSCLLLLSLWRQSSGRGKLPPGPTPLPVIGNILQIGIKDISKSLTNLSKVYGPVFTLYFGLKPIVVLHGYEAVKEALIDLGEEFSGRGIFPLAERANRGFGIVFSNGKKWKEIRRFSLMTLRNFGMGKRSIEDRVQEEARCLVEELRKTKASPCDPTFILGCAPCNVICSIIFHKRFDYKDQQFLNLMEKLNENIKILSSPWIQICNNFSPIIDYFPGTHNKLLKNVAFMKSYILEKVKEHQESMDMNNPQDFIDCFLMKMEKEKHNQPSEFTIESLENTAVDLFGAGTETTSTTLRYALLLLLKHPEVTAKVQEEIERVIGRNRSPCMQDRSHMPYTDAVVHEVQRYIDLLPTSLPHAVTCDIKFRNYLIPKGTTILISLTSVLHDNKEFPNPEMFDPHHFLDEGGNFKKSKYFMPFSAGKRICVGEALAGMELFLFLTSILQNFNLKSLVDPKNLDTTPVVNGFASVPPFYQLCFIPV

Assay [10] addresses Cytochrome P450 3A4 (Homo sapiens) (UniProt P08684). Briefly: qHTS Assay for Activators of Cytochrome P450 3A4 (AID 885; active = well fitted curve in the direction sought with a large enough effect; an effect the other way counts as inactive or inconclusive; note: nearly all actives have a fitted effect of over 65% in size). In short, it runs like this:
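Signal was normalized against complete inhibition by 57 uM ketoconazole. The reaction used 20nM CYP3A4 with 25uM Luciferin-PPXE, 10-min compound preincubation and a 60-min NADPH-supported step at RT.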

Assay [11] has as its target Cytochrome P450 2D6 (Homo sapiens) (UniProt P10635). Briefly: qHTS Assay for Inhibitors and Substrates of Cytochrome P450 2D6 (AID 891; active = well fitted curve in the direction sought with a large enough effect; an effect the other way counts as inactive or inconclusive;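 note: luciferin methyl ether substrate demethylated by CYP2D6 with NADPH regeneration; % is set by controls: 0 for no effect and ±100 for the full control effect; nearly all actives have a fitted effect of over 60% in size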). In a few lines: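 Human CYP2D6 (5 nM) with 30 uM Luciferin-ME EGE (at Km) in 100 mM KPO4, compound preincubated 10 min, then NADPH regeneration system for 60 min at room temperature. Luciferin read by luminescence; normalized to 1.43 uM quinidine.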

Assay [12] addresses Cytochrome P450 2C19 (Homo sapiens) (UniProt P33261). Briefly: qHTS Assay for Inhibitors and Substrates of Cytochrome P450 2C19 (AID 899; active = well fitted curve in the direction sought with a large enough effect; an effect the other way counts as inactive or inconclusive; note: % is set by controls: 0 for no effect and ±100 for the full control effect; nearly all actives have a fitted effect of over 60% in size). In short, it runs like this: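 In 50mM KPO4, the reaction held 5nM enzyme and KM-level (10uM) Luciferin-H EGE; it ran 60 min at 37C after NADPH regeneration and a 10 min compound preincubation. Luminescence values were scaled to 57uM ketoconazole as complete inhibition.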

Assay [13] addresses Guanine nucleotide-binding protein G(i) subunit alpha-1 (Homo sapiens) (UniProt P63096). Description: qHTS Assay for Inhibitors of RGS12 GoLoco Motif Activity (Green Fluorophore) (AID 879; active = well fitted curve in the direction sought with a large enough effect; an effect the other way counts as inactive or inconclusive;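 note: 0% = labeled peptide with Gαi1 and full inhibition = labeled peptide alone without protein; negative values mean loss of peptide binding seen as reduced polarization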). In short, it runs like this:
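Fluorescence polarization assay: 50 nM Gαi1 with 10 nM FITC-labeled RGS12 GoLoco peptide in 10 mM Tris pH 7.5, 150 mM NaCl, 0.1 mM GDP, 0.05% NP40, 10 min at room temperature with compound.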

Assay [14] addresses Muscarinic acetylcholine receptor M1 (Rattus norvegicus) (UniProt P08482). Description: qHTS Assay for Antagonists of Acetylcholine Muscarinic M1 Receptor: Measurement of IP-One Response (AID 944; active = well fitted curve in the direction sought with a large enough effect; an effect the other way counts as inactive or inconclusive; note: nearly all actives have a fitted effect of over 75% in size). In a few lines: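 M1-CHO (rat), 2000 cells/well, overnight recovery; cpd 10 min; carbachol EC80 (200 nM), 30 min, HEPES buffer + 50 mM LiCl pH 7.4; IP-One HTRF, Ex 337, Em 620/665 nm.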

Assay [15] addresses Pyruvate kinase PKM (Homo sapiens) (UniProt P14618). Briefly: qHTS Assay for Activators of Human Muscle Pyruvate Kinase (AID 954; active = well fitted curve in the direction sought with a large enough effect, not every such curve was filed as active;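 note: 0% = uninhibited enzyme and -100% = no enzyme or full thiadiazolimine inhibition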). In a few lines:
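Human PKM2 activity is measured as ATP generation, detected by luciferase-coupled luminescence. The enzyme (0.1 nM) acts on 0.5 mM PEP and 0.1 mM ADP for 1 h at ambient temperature; data are normalized to uninhibited and full-inhibition wells.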
A general note: In qHTS, concentration-response curves come from the screen itself.

Assay [16] concerns the target Alpha-galactosidase A (Homo sapiens) (UniProt P06280). Description: Counterscreen for Glucocerebrosidase Inhibitors: qHTS Assay for Human alpha-Galactosidase at pH 4.5 (AID 992; active = well fitted curve in the direction sought with a large enough effect; an effect the other way counts as inactive or inconclusive; note: 0% is about no effect). In short, it runs like this: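 Quantitative HTS: compounds tested from 0.7 nM up to 77 uM against 2 nM enzyme with 80 uM 4-MU alpha-D-galactopyranoside. The 20 min room-temperature reaction is stopped with 1M NaOH/1M glycine, pH 10.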
(In general: Counterscreens check selectivity or assay interference.)

Assay [17] concerns the target alpha-glucosidase (Oryza sativa, rice) (UniProt Q653V4). Description: Counterscreen for Glucocerebrosidase Inhibitors: qHTS Assay for Rice alpha-Glucosidase at pH 5.0 (AID 997; active = well fitted curve in the direction sought with a large enough effect; an effect the other way counts as inactive or inconclusive;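 note: 0% = full activity with enzyme and -100% = basal without enzyme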). In short, it runs like this:
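Rice alpha-glucosidase (4 nM final) with 400 uM 4-methylumbelliferyl-alpha-D-glucopyranoside in citrate buffer pH 5.0, 20 min at room temperature, stopped at pH 10; fluorescence 365/440 nm, compounds 0.7 nM–77 uM, AC50 from Hill fits.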

The target in assay [18] is Pyruvate kinase (Leishmania mexicana) (UniProt Q27686). Briefly: qHTS Validation Assay for Inhibitors of Leishmania Mexicana Pyruvate Kinase (AID 945; active = well fitted curve in the direction sought with a large enough effect; an effect the other way counts as inactive or inconclusive;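 note: 0% = DMSO only neutral control wells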). In short, it runs like this: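 Eight-point qHTS titrations in triplicate, data normalized to DMSO neutral control. Reaction: 0.2 nM LmPYK E451W mutant, 0.5 mM PEP, 0.1 mM ADP, 7 mM MgCl2, pH 7.2, one hour at room temperature; luminescent ATP detection.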

Values without a mark were called inactive. Results filed as inconclusive are left out. The source made the active and inactive calls. Unless noted, calls come from the whole dose curve; as a rule, active = well fitted curve in either direction with a large enough effect (not every such curve was filed as active); inconclusive = small, poorly fitted or top-dose-only effect, or another doubt; inactive = flat fitted curve, though single readings scatter. Where only a bound is given, the exact number is not on record here.

Chain of Cytochrome P450 2C19 (Homo sapiens) (P33261 whole entry, looked up): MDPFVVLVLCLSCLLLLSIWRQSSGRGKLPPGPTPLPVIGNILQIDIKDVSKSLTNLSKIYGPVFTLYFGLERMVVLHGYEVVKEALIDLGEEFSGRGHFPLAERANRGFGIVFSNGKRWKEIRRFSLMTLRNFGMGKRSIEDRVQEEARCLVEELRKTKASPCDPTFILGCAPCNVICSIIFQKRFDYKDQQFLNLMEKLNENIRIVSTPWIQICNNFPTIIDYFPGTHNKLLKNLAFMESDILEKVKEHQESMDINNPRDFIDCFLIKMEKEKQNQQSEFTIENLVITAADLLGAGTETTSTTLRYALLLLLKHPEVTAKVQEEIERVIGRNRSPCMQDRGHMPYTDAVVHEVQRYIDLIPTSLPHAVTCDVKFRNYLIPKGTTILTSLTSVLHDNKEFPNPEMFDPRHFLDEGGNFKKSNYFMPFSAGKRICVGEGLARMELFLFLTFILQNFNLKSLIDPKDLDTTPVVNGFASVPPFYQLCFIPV
Chain of Glucocorticoid receptor (Homo sapiens) (P04150 whole entry, looked up): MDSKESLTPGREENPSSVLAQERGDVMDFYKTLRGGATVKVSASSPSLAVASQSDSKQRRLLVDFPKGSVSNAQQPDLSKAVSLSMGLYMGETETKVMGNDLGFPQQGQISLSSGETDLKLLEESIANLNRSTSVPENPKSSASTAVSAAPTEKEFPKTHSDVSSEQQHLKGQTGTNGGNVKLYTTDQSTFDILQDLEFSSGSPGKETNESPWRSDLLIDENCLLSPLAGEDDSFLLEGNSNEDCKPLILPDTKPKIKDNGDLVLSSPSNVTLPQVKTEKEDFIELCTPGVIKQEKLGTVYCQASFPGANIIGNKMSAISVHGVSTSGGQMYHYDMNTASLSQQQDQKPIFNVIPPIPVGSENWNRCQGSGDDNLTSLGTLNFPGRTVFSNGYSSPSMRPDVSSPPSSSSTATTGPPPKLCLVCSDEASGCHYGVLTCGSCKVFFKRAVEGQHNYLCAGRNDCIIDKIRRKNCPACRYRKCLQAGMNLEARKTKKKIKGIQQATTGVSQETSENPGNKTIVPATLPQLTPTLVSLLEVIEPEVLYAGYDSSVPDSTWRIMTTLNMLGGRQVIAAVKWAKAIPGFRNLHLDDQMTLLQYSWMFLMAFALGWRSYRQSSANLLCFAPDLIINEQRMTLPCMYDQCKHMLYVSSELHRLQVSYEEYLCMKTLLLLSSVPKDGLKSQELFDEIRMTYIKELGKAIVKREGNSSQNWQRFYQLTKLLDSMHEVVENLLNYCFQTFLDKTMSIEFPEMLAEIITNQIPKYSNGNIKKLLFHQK
Chain of 3',5'-cyclic-AMP phosphodiesterase 4B (Homo sapiens) (Q07343 whole entry, looked up): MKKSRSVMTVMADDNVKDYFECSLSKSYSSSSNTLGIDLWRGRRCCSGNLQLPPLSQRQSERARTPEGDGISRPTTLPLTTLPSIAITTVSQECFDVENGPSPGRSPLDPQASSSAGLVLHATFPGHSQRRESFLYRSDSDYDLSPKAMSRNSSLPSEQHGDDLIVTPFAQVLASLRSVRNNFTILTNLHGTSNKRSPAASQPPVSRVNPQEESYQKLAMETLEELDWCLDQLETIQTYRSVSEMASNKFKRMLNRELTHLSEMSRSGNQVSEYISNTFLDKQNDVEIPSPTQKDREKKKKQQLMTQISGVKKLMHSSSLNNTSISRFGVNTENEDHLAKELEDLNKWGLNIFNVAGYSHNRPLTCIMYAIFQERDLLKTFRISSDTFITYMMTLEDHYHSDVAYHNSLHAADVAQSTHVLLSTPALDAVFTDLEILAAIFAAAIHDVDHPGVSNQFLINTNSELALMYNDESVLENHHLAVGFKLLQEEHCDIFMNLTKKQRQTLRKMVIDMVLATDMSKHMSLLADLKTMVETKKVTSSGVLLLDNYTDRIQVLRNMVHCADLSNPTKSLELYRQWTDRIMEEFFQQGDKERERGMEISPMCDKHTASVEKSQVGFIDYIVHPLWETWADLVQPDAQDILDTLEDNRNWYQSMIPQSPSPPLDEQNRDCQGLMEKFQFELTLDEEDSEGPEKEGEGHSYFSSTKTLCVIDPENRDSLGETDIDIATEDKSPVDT
Chain of Cytochrome P450 2D6 (Homo sapiens) (P10635 whole entry, looked up): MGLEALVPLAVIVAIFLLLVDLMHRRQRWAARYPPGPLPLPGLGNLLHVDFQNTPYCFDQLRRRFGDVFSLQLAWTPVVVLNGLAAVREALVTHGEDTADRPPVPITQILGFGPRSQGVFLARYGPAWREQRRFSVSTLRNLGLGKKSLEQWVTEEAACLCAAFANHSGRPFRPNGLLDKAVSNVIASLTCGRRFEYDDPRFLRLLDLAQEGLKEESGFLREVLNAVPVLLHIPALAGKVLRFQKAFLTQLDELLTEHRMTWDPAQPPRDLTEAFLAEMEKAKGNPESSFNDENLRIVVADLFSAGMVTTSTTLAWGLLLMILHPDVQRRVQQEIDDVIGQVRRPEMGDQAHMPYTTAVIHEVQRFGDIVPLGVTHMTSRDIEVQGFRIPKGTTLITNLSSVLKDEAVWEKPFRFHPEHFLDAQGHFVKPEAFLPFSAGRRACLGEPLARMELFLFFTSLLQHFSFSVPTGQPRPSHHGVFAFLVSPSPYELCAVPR
Chain of Pyruvate kinase PKM (Homo sapiens) (P14618 whole entry, looked up): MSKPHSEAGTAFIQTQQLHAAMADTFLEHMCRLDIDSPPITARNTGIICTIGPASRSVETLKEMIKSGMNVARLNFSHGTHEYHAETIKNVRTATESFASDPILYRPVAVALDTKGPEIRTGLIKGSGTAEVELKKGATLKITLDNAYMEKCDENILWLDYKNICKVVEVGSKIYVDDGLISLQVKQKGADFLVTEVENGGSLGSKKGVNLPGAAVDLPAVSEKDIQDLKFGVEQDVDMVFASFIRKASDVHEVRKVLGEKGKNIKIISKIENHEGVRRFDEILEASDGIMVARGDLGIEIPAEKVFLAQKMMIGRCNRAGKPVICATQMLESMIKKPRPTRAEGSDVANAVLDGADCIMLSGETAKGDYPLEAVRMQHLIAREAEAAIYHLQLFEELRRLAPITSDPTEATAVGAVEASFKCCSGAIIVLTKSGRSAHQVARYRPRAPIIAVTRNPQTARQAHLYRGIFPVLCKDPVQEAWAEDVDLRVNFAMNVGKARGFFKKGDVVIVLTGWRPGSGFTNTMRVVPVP
Chain of Guanine nucleotide-binding protein G(i) subunit alpha-1 (Homo sapiens) (P63096 whole entry, looked up): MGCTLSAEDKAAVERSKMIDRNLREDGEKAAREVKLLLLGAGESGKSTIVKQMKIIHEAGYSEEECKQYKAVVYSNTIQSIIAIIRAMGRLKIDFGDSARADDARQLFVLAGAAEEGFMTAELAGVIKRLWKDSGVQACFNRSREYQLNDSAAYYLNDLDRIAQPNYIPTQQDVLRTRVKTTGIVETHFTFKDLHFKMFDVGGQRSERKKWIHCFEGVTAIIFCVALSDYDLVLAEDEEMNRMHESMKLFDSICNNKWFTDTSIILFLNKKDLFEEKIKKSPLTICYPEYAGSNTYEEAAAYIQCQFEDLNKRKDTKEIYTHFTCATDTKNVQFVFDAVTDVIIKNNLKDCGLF
Chain of Alpha-galactosidase A (Homo sapiens) (P06280 whole entry, looked up): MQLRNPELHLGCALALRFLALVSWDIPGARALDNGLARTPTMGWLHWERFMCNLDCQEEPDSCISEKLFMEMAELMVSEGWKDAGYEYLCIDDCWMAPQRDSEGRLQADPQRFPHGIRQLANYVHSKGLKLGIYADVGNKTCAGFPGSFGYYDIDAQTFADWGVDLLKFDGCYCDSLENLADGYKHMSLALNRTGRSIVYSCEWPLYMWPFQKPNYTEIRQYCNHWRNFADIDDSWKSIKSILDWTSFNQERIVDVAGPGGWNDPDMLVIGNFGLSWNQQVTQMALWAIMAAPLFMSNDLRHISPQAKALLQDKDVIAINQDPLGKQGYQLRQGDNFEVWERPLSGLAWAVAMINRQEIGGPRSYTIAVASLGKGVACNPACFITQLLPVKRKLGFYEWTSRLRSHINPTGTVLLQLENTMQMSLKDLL

On to `N#CCCn1c(=O)c(CCc2ccccc2)nc2cnc(Oc3ccccc3)nc21`, for which the activity change, negative = inhibition in assay [1] was -21%; in [3], -2.26%. Besides, the Potency in assay [2] was 12.6 µM (active); in assay [5], greater than 9.22 µM; in assay [6], greater than 46 µM; in assay [9], 7.94 µM (active). The activity, negative = inhibition in assay [4] is -14.5%. The Potency result in assay [7], in assay [8] and in [10] was “inactive” throughout.

As to `O=C(O)CCCCCC[C@@H]1C(=O)NC(=O)N1CC[C@@H](O)C1CCCCC1`, the activity change, negative = inhibition in assay [1] is -8.86% [at 38 µM]; in assay [3], -9.7% [at 38 µM]. Besides, the Potency result in assay [2], in assay [7], in assay [8], in assay [9], in [11] and in assay [12] was “inactive” throughout. Also, the activity, negative = inhibition in [4] is 3.65% [at 38 µM]. Further, the Potency in [5] and in [6] was greater than 46 µM in each case.

As for `Cc1ccccc1/C=C\C1=NCCN1`, the activity change, negative = inhibition in [1] was -3.38% [at 38 µM]; in assay [3], -1.9% [at 38 µM]. For the same compound, the results for the Potency in assay [2], in [5] and in assay [6] were 6.31 µM (active), greater than 46 µM and greater than 46 µM, respectively. For the same compound, in [4], the activity, negative = inhibition is 5.08% [at 38 µM]. The Potency entry in [7], in assay [8], in assay [14] and in [17] was “inactive” each time. Further, the outcome in assay [13], in assay [15] and in assay [16] was inactive.

Regarding `CNc1ncnc2c1ncn2[C@@H]1O[C@@H](CO)[C@H](O)[C@@H]1O`, the activity change, negative = inhibition was -19.9% [at 38 µM] in assay [1] and 0.83% [at 38 µM] in [3]. The Potency entry in [2], in [7], in [8] and in assay [17] was “inactive” each time. Besides, in assay [4], the activity, negative = inhibition was -6.86% [at 38 µM]. The Potency in assay [5] and in assay [6] was greater than 46 µM in each case. Further, the call in assay [13], in assay [18], in assay [15] and in [16] was inactive.

Consider `CC[C@H](C)C(=O)O[C@@H]1CCC=C2C=C[C@H](C)[C@@H](CC[C@H]3C[C@@H](O)CC(=O)O3)[C@H]21`, for which the activity change, negative = inhibition in [1] was -28.7% [at 38 µM]; in assay [3], 6.96% [at 38 µM]. Besides, the Potency entry in assay [2], in [7], in [8], in [11] and in assay [12] was “inactive” each time. In addition, in assay [4], the activity, negative = inhibition was 10.1% [at 38 µM]. In addition, the Potency in assay [5] and in [6] was greater than 46 µM in each case.

As for `CN1C[C@@H](O)[C@@H](O)[C@@H](O)[C@@H]1CO`, the activity change, negative = inhibition in [1] is 0.324% [at 38 µM]; in assay [3], 16.3% [at 38 µM]. Besides, the Potency result in [2], in assay [7], in assay [8], in assay [9], in [11] and in [12] was “inactive” in each case. For the same compound, the activity, negative = inhibition in assay [4] was -5.85% [at 38 µM]. The Potency in assay [5] and in assay [6] was greater than 46 µM each time.

For the compound `CCN1/C(=C\C(C)=O)Sc2ccc(OC)cc21`, the activity change, negative = inhibition in assay [1] is -18.4% [at 38 µM]; in [3] it was 10.3% [at 38 µM]. Also, the Potency in assay [2] is 0.631 µM (active); in [5], greater than 46 µM; in [6], greater than 46 µM. The activity, negative = inhibition in [4] was 2.84% [at 38 µM]. In addition, the Potency result in assay [7], in assay [8], in assay [9], in assay [11] and in assay [12] was “inactive” throughout.
